Each compound was assayed on HepG2 (assay: GSK_TCMDC: Percent inhibition of human HepG2 cell line. Test compounds present at 10uM.).
Assay type: functional

| SMILES | Inhibition |
| --- | --- |
| Cc1[nH]cc(Br)c(=O)c1-c1ccc(Oc2ccc(OC(F)(F)F)cc2)cc1 | 22% |
| CCNC(=O)c1ccc(-n2nc(C)cc2-c2ccccc2)cc1 | 11% |
| O=C(NC1CCCC1)c1ccc(N2CCC(NCc3cccc(C(F)(F)F)c3)CC2)cc1 | 11% |
| Cc1cc2c(cc1C(F)(F)F)N(C(=O)Nc1cc(OCCN(C)C)cc(C(F)(F)F)c1)CC2.Cl | 16% |
| Cc1cc(CNCC2CCC(CNCCCc3ccccc3)CC2)ccc1O (stereo not given) | 25% |
| CN1CCC(N2CCN(Cc3cccc(-c4ccc(-c5nc6ccccc6[nH]5)cc4)c3)CC2)CC1.O=C(O)C(F)(F)F | 56% |
| Cc1ccc(C(=O)Nc2ccc(OC3CCN(CCC(C)C)C3)c(Cl)c2)cc1.O=C(O)C(F)(F)F (stereo not given) | 63% |
| O=C(Nc1ccccc1)Nc1ccc(-n2ccc(C(F)(F)F)n2)cc1 | 15% |
| COc1ccc(CCN(C)CCCN2CCC(NC(=O)c3cccc4c(=O)c5ccccc5[nH]c34)CC2)cc1OC.O=C(O)C(=O)O | 19% |
| Cn1nccc1C(=O)NCCNCc1cccc(-c2csc(-c3nc4ccccc4[nH]3)c2)c1.O=C(O)C(F)(F)F | 30% |
| CCCC(CC)n1ccc2c3c(N)nc(N)nc3ccc21.CS(=O)(=O)O (stereo not given) | 67% |
| CC1(CCc2ccccc2)N=C(N)N(Cc2ccccc2)C(=O)C1c1ccc(Cl)c(Cl)c1.O=C(O)C(F)(F)F (stereo not given) | 100% |
| CCc1cccc(-n2c(=O)c3cccnc3n2CC(=O)NCc2ccccc2Cl)c1 | 25% |
| CCCCc1cc(NCC)nc(Nc2cccc(OC)c2)n1 | 9% |
| Br.CC1(C)NC(N)=NC(=N)N1OCCCCOc1ccc(Cl)cc1C1CCCCC1 | 56% |
| COc1ccccc1N1CCN(C(C(=O)NCc2ccc3c(c2)OCO3)c2ccc3c(c2)OCCCO3)CC1 (stereo not given) | 15% |
| O=C(O)C(F)(F)F.Oc1ccc(CCCNc2nc(NCc3cccc4ccccc34)nc(NC3CCNCC3)n2)cc1 | 8% |
| CN(C)Cc1cccc(-c2cnc(N)c(-c3nc4cc(S(C)(=O)=O)ccc4[nH]3)c2)c1.O=C(O)C(F)(F)F | 27% |
| Cc1cc2nc(-c3ccc(OCC(=O)NCc4ccc(C(C)(C)C)cc4)cc3)[nH]c2cc1C | 11% |
| CC1CN(Cc2ccc(-c3ccc(-c4nc5cc(F)ccc5[nH]4)cc3)cc2)CC(C)O1.O=C(O)C(F)(F)F (stereo not given) | 40% |
| Cc1cccc2nc(-c3ccc(-c4ccc(NC(=O)Nc5ccc(Cl)c(Cl)c5)cc4)s3)[nH]c12 | 100% |
| CN1CCC(C(=O)N(Cc2ccc(-c3ccc(CNCCc4ccc(S(C)(=O)=O)cc4)cn3)cc2)Cc2ccc3c(c2)OCO3)CC1.O=C(O)C(F)(F)F | 16% |
| CN(C)CCNc1cc(-c2ccc3ccccc3c2)nc2ccccc12 | 24% |
| Cc1cc(=O)c(-c2ccc(Oc3ccc(Cl)cc3Cl)cc2)c(C)[nH]1 | 0% |
| CN1CCN(c2ccnc3ccc(NC(=O)Cc4ccc5ccccc5c4)cc23)CC1 | 6% |
| Oc1ccccc1CN(CCCN(Cc1ccccn1)Cc1ccccc1O)Cc1ccccn1 | 64% |
| Cc1ccc(O)cc1Nc1ccnc2cc(-c3cccc(CNCCS(C)(=O)=O)c3)ccc12 | 9% |
| CCOc1cc(C(=O)N[C@@H](Cc2ccccc2)[C@H](O)CNCc2cccc(OC)c2)cc(N2CCCCS2(=O)=O)c1.Cl | 3% |
| Cc1cccc2nc(-c3ccc(-c4cccc(NC(=O)c5cncn5C)c4)cc3)[nH]c12 | 2% |
| c1cncc(Oc2ccc(Nc3ccnc4cc(-c5cccc(CN6CCCCC6)c5)ccc34)cc2)c1 | 33% |

— ChEMBL document CHEMBL1157539, “Thousands of chemical starting points for antimalarial lead identification” (Nature, 2010)
